Here are results for 60 compounds from PubChem BioAssay AID504465 (National Center for Advancing Translational Sciences (NCATS), 2011).

About 210 (10%) of roughly 2,100 compounds were called active. Another 53% or so got no clear call; they are omitted. Calls follow the shape of the dose curve; as a rule, active = well fitted inhibition curve with a large enough effect; inconclusive = small, poorly fitted or top-dose-only effect, or effect the other way; inactive = no such curve, though single readings can be large or run the other way. Some of the results follow.
Potency is read from the fitted curve at half-maximal effect.

The experiment can be described thus: IN Cell qHTS Assay for Inhibitors of the mTORC1 Signaling Pathway in MEF (Tsc2-/-, p53-/-) Cells: Sytravon. Also: nearly all actives have a fitted effect of over 60% in size. The following applies: phospho-rpS6 immunofluorescence, 24 h; series mostly up to 38.3 µM; activity, negative = inhibition: at the top concentration. The text has this: NIH Molecular Libraries Probe Production Centers Network [MLPCN] NIH Chemical Genomics Center [NCGC] MLPCN Grant: NS059428-01 Assay Submitter (PI): Blenis, John; Hoffman, Greg; Harvard University NCGC Assay Overview: Thee mammalian target of rapamycin (mTOR) is an intracellular serine/threonine kinase Aberrant regulation of mTOR signaling plays a causative role in a number of human diseases, including cancer, benign tumors such as lymphangioleiomyomatosis (LAM) and Tuberous Sclerosis Complex (TSC), and metabolic diseases such as diabetes and obesity. This project aims to identify inhibitors of ribosomal protein S6 (rpS6) phosphorylation. The phosphorylation of rpS6 is a key event downstream of mTOR activation. The assay uses a phospho-specific antibody of phospho-rpS6 to detect inhibitors of mTOR activation. Mutations in the Tsc1 and Tsc2 genes are the underlying genetic lesions responsible for TSC, causing constitutive activation of the mTORC1 pathway and leading to profound effects on cell metabolism. Aberrant metabolism in cancer has recently received significant attention as a target to develop therapeutic agents in the treatment of cancer1. As Tsc2-/- cells have lost the ability to respond to energy and growth factor deprivation, these cells are unable to properly down regulate cellular biosynthetic processes in response to metabolic stress, and are thus extremely sensitive to glucose deprivation-induced death.2 A central goal of this project is to explore the unique cell survival and metabolic properties of cells with Tsc1 or Tsc2 by screening for compounds that selectively target the Tsc2-/- MEFs by screening both Tsc2-/- and WT MEF cell lines. We hope to better understand these aspects of TSC physiology in order to exploit them for therapeutic benefit.
NCGC IN Cell Assay Protocol: For quantitative high throughput analysis of mTORC1 signaling, we developed a cell-based assay for immuno-fluorescence based detection of rpS6 phosphorylation on the Acumen Explorer that will be used a platform for the primary small molecule screen. Mouse embryonic fibroblasts (MEFs) are cultured in 1536-well plates using DMEM + 10% FBS. Twenty-four hrs after plating, test compounds (solubilized in DMSO) are delivered and incubated with the cells for 24 hrs at 37 degree Celsius. Following the incubation, media with compound is aspirated and the cells are fixed in 4% paraformaldehyde (PFA) containing PBS + 0.2% TX-100. Next, PFA is aspirated, cells are washed two times with PBS plus 0.2% TX-100 and the cells are blocked for 1 hr at room temperature (blocking buffer: LiCOR Blocking Buffer plus 0.2% TX-100). This is followed by aspiration and staining with Alexa-488 conjugated-phospho-rpS6 Ser235/236 antibody for 2 hours at room temperature (Cell Signaling Technology # 4803, 1:50 dilution in blocking buffer). Cells are washed two times with PBS plus 0.2% TX-100, and stained with 10 uM propidium iodide (PI) for 20-25 minutes for cell number measurement (1:500 dilution of Hoescht staining is also added for IN Cell imaging). Active wells which are selected (based on Acumen results) are imaged on the IN Cell 1000 (GE Healthcare) using the D360/40X and HQ480/40X excitation filters for the Hoechst and Alexa-488 cytoplasmic stains, respectively. The fluorescence emission filters used were HQ460/40M and HQ535/50M for the Hoechst and Alexa-488 cytoplasmic stains, respectively. The normalized phospho-S6 staining is calculated as the ratio of […] for the single concentration rapamycin control (7.5 nM) and DMSO columns. […] Inhibition of the pathway is defined based on the normalized phospho-S6 intensity in rapamycin treated cells. Each treatment is reported as the % positive cells in the well, where thresholds are defined by selecting wells with the highest and lowest signal and differentiating between the % non-active and % active populations. […]
A general note: qHTS replaces the single test concentration by a dilution series.
As to `O=C(Nc1ccc(F)c(Cl)c1)c1cc(S(=O)(=O)N2CCc3ccccc3C2)ccc1F`, the “activity, negative = inhibition” value was 6.25% (inactive).
Still for that read-out and setting: the result for `COC(=O)c1cc(C)nc2c1c(=O)nc(SCc1ccccc1Cl)n2C1CC1` reads -23.4% (inactive); that for `COc1ccccc1N1CCN(C(=O)c2ccc3c(c2)CCN3S(=O)(=O)c2ccccc2)CC1`, -4.71% (inactive).
The same measure, in the same setting: next, `CCc1ccccc1NC(=O)CCNS(=O)(=O)c1ccc2c(c1)CCN2C(=O)C1CC1`: 3.7% (inactive).
With `COc1ccc2nc(NC(=O)c3nc(S(=O)(=O)Cc4ccccc4)ncc3Cl)sc2c1`, the Potency is 5.85 µM (active).
Regarding `Cc1ccc(Cl)cc1N1CCN(C(=O)c2ccc3c(c2)N(Cc2ccc(F)cc2)CCS3)CC1`, the “activity, negative = inhibition” value is -18.8% (inactive).
Still for that read-out and setting: the result for `COc1ccc(-n2ncc(C(=O)N3CCN(C4CCCCC4)CC3)c2C2CCN(C(=O)OC(C)(C)C)CC2)cc1` reads 1.08% (inactive); that for `COc1ccc(OC)c(NC(=O)c2c(NCc3ccc(C)o3)sc3c2CCC(C)C3)c1` (stereo not given), 0% (inactive); that for `COc1ccc(N2CCN(C(CNC(=O)C(=O)NCc3ccc(F)cc3)c3cccnc3)CC2)cc1` (stereo not given), -3.11% (inactive).
Consider `COc1cccc(-c2nnc3sc(CN4CCCCC4)cn23)c1`, for which the Potency is 14.7 µM (active).
For the compound `CCCc1ccc(C2Sc3ccccc3NC3=C2C(=O)c2ccccc23)cc1` (stereo not given), the “activity, negative = inhibition” value is -13.1% (inactive).
The same measure, in the same setting: next, `COc1cccc(C2=CC(c3cc(Br)ccc3F)n3nnnc3N2)c1` (stereo not given): 0% (inactive).
As for `CCC1CCc2nc3sc(C(=O)Nc4ccc(C)cc4)c(N)c3cc2C1` (stereo not given), the Potency is 5.21 µM (active).
As for `CC(C)(C)c1ccc(C2NC(=O)c3n[nH]c(-c4cccs4)c32)cc1` (stereo not given), the “activity, negative = inhibition” value was -100% (inactive).
The same measure, in the same setting: next, `CCOc1ccc(NC(=O)CSc2c3c(nc4ccccc24)CCCC3)cc1`: -97% (inactive); `Cc1ccc(-c2nc3scc(CCNC(=O)c4cccc(Br)c4)n3n2)cc1`: 0% (inactive); `Cc1ccc(NC(=O)CSc2nc(-c3cccs3)cc(C(F)(F)F)n2)cc1C`: -19.5% (inactive).
On the same count and under the same terms, the result for `Cc1ccc(-c2cnc(NCc3ccc(C(F)(F)F)cc3)n2C)cc1` reads -41.9% (inactive); that for `CCCN1C(=O)CN(C2CCCCCC2)C(=O)C1c1ccc(OCC)c(OC)c1` (stereo not given), 6.25% (inactive).
On to `COc1ccc(-n2c(SCCC(C)C)nc3sc4c(c3c2=O)CC(C(C)C)OC4)cc1` (stereo not given), for which the “activity, negative = inhibition” value is 8.33% (inactive).
On to `CCCCS(=O)(=O)c1oc(-c2ccc(F)cc2)nc1S(=O)(=O)c1ccc(C)cc1`, for which the Potency is 6.56 µM (active).
Consider `CCCN1Cc2cccc(C(=O)Nc3ccc(OC)cc3OC)c2C1=O`, for which the “activity, negative = inhibition” value is 13.5% (inactive).
Regarding `CCOc1ccccc1NC(=O)CN1C(=O)C(=O)c2ccccc21`, the “activity, negative = inhibition” value is -24% (inactive).
On to `O=S(=O)(c1ccccc1F)N1CCC(Oc2ccc(-n3cnnn3)cc2)CC1`, for which the “activity, negative = inhibition” value was 1.79% (inactive).
Regarding `CN1CCN(C2(CNC(=O)COc3ccc(C(C)(C)C)cc3)CCCCC2)CC1`, the Potency is 14.7 µM (active).
For `COc1cccc(C(=O)Nc2ccccc2-c2nnc(-c3cccc(OC)c3)o2)c1`, the “activity, negative = inhibition” value is -24.5% (inactive).
Same read-out and setting: the result for `O=C(NCCc1ccc(F)cc1)C(=O)NCC(c1cccs1)S(=O)(=O)c1ccc(Cl)cc1` (stereo not given) reads -25.5% (inactive).
The same measure, in the same setting: next, `Cc1ccc(N=C2NC(=O)CC(C(=O)Nc3cc(C(F)(F)F)ccc3Cl)S2)cc1` (stereo not given): -37.5% (inactive).
In the case of `CCC1=Nc2cc(C(=O)NC3CCC(C)CC3)ccc2Sc2ccc(C)cc21` (stereo not given), the “activity, negative = inhibition” value is -12% (inactive).
The same measure, in the same setting: next, `COc1ccc(-c2cc(C(=O)Nc3cccc(O)c3)on2)cc1OC`: -6.34% (inactive).
For the compound `CCS(=O)(=O)c1ncc(Cl)c(C(=O)NCc2ccccc2)n1`, the Potency is 3.29 µM (active).
Consider `CCC(C)NC(=O)c1sc2nc(C)c(C(=O)Nc3ccc(C)cc3C)c(-c3ccc(Cl)cc3)c2c1N` (stereo not given), for which the “activity, negative = inhibition” value is 4.53% (inactive).
Same read-out and setting: next, `CCOC(=O)c1cc(-c2ccccc2)n(-c2cccc(C(=O)N(C)c3ccc(C)cc3)c2)c1C`: 0% (inactive); `Cc1ccccc1NC(=O)CCn1cnc2onc(-c3ccc(F)cc3)c2c1=O`: -0.638% (inactive).
On the same count and under the same terms, next, `CCOc1ccccc1NC(=O)c1c(NCc2cccs2)sc2c1CCC(C)C2` (stereo not given): 0% (inactive); `CCN(CC)S(=O)(=O)c1ccc2c(c1)N(CC(=O)NCCCN1CCN(c3cc(C)ccc3C)CC1)C(=O)CO2`: 0% (inactive); `CC(=O)c1ccc(N2CCN(c3ncnc4c3c(-c3ccccc3)cn4-c3cccc(C)c3)CC2)cc1`: 6.25% (inactive).
Regarding `CS(=O)(=O)c1ncc(Cl)c(C(=O)N(Cc2ccc(Cl)cc2)Cc2ccco2)n1`, the Potency was 2.33 µM (active).
On to `Cc1ccc(CNC(=O)CCCCCn2c(=O)c3sccc3n(CC(=O)Nc3ccc(C)c(F)c3)c2=O)cc1`, for which the “activity, negative = inhibition” value is -29.7% (inactive).
Still for that read-out and setting: next, `Cc1cccc(-n2c(C)nc3cc(C(=O)NC4CCCCCC4)ccc32)c1`: 6.25% (inactive); `Cc1cccc(NC(=O)Cn2nc(-c3ccc(Cl)cc3)c3ccccc3c2=O)c1`: -100% (inactive).
Still for that read-out and setting: next, `COc1ccc(S(=O)(=O)Nc2ccc3oc4c(c3c2)CCCC4)cc1`: -24% (inactive).
Consider `COc1ccc(Cn2c(C(=O)O)c(CNCCc3ccco3)c3ccc(OC)cc32)cc1`, for which the “activity, negative = inhibition” value was -26.7% (inactive).
Same read-out and setting: next, `CC1=C(C(=O)Nc2ccc(Cl)cc2)C(c2ccccc2)n2ncc(C(=O)Nc3ccccc3)c2N1` (stereo not given): -25.6% (inactive); `Fc1ccc(C2=NC(c3cccc(C(F)(F)F)c3)=Nc3ccccc3N2)cc1`: 0% (inactive); `CCCCNC(=O)c1cc(-c2cccnc2)nc2ccc(S(=O)(=O)NCCCC)cc12`: 0% (inactive).
On the same count and under the same terms, the result for `Cc1ccccc1C(=O)N1CCC(c2nc3ccccc3s2)CC1` reads -16.3% (inactive); that for `O=C(CSc1nccn1-c1ccc(Cl)cc1)Nc1ccc(Cl)c(Cl)c1`, -14.3% (inactive); that for `Cc1cc(C)c(NC(=O)c2sc3nc(C)cc(C)c3c2NC(=O)c2ccccc2)c(C)c1`, 4.6% (inactive).
Consider `COc1ccc(NC(=O)CCS(=O)(=O)c2nc(-c3cccs3)cc(C(F)(F)F)n2)cc1`, for which the “activity, negative = inhibition” value is -14.4% (inactive).
Still for that read-out and setting: the result for `CCc1ccc(NC(=O)c2ccc(F)c(S(=O)(=O)NC3CCCCCC3)c2)cc1` reads 6.25% (inactive).
With `Cc1ccccc1C1CC(=O)Nc2ccc3ccccc3c21` (stereo not given), the “activity, negative = inhibition” value is -6.74% (inactive).
On the same count and under the same terms, the result for `COc1ccccc1CNC(=O)c1ccc2c(c1)CCN2S(=O)(=O)c1ccccc1` reads -26% (inactive); that for `Cc1ccc(C)c(NC(=O)Cn2cc(C(=O)c3cccs3)c3ccccc32)c1`, -9.22% (inactive); that for `CCCCC(=O)Nc1nnc(S(=O)(=O)N2CCCCCC2)s1`, -15.2% (inactive).
`O=C(CCCn1c(=O)c2ccccc2n(Cc2cccc(Cl)c2)c1=O)NCCc1ccc(Cl)cc1`: the “activity, negative = inhibition” value was -14.3% (inactive).
`CS(=O)(=O)N(CC(=O)NCCc1ccccc1)c1cc(C(F)(F)F)ccc1Cl`: the Potency was 8.26 µM (active).
Regarding `Cc1ccc(OCC(=O)Nc2ccc3nc(Nc4cccc(Cl)c4)cc(C)c3c2)cc1`, the Potency is 14.7 µM (active).
Turning to `Cc1ccc(Nc2nc(Nc3ccc(C)c(C)c3)nc(N3CCOCC3)n2)cc1C`, the Potency was 0.656 µM (active).
For the compound `COc1ccc(S(=O)(=O)N(C)Cc2nc(-c3cccc(C)c3)no2)cc1`, the “activity, negative = inhibition” value is -29.1% (inactive).
